Tests used:
Format in all cases: functional
[1] = biological target: Solute carrier family 2, facilitated glucose transporter member 1 (Homo sapiens) (UniProt P11166); assay: ST_JUDE_LEISH: Cytotoxicity at 2uM final concentration against transgenic Leishmania Mexicana promastigotes LmGLUT1 that are glucose transport deficient and complemented with the human glucose transporter GLUT1. Activity is measured by DNA content using SYBR green in vitro
[2] = biological target: Hexose transporter 1 (Plasmodium falciparum) (UniProt O97467); assay: ST_JUDE_LEISH: Cytotoxicity at 2uM final concentration against transgenic Leishmania Mexicana promastigotes LmPfHT that are glucose transport deficient and complemented with the Plasmodium falciparum hexose transporter. Activity is measured by DNA content using SYBR green in vitro
[3] = biological target: Glucose transporter (Leishmania mexicana) (UniProt O61059); assay: ST_JUDE_LEISH: Cytotoxicity at 2uM final concentration against transgenic Leishmania Mexicana promastigotes LmGT2 that are glucose transport deficient and complemented with the L. Mexicana glucose transporter 2. Activity is measured by DNA content using SYBR green in vitro

Solute carrier family 2, facilitated glucose transporter member 1 (Homo sapiens), sequence (P11166 whole entry): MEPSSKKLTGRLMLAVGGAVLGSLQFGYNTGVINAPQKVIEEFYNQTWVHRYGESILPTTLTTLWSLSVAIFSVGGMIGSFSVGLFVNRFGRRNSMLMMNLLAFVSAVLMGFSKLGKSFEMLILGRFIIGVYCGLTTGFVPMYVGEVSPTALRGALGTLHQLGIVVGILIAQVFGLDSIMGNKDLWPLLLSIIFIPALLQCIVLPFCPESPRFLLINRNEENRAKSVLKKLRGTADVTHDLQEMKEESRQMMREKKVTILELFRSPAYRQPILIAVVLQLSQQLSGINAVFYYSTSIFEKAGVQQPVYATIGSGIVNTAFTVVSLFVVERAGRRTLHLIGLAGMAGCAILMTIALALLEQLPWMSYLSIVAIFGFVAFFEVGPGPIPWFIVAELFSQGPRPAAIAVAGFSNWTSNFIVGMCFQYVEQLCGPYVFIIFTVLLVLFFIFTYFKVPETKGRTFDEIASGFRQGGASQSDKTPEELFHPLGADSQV

Row | SMILES | inhibition [1] | inhibition [2] | inhibition [3]
1 | c1cc2[nH]c(CCCCCc3nc4cc(C5=N[C@@H]6CCCC[C@@H]6N5)ccc4[nH]3)nc2cc1C1=N[C@@H]2CCCC[C@@H]2N1 | 3.32% | 2.96% | 1.81%
2 | COc1ccc(NC(=O)NC2CCN(CCCCCNC(=O)/C=C/c3ccc(Cl)c(Cl)c3)CC2)cc1 | -1.04% | -0.81% | -2.52%
3 | O=C(Nc1cccc(CN2CCCN(CC3CC3)CC2)c1)c1ccc(Cl)c(Cl)c1 | 10.8% | 10.2% | 12.6%
4 | O=C(NCCCCCN1CCCN(C(=O)Nc2ccc(F)c(C(F)(F)F)c2)CC1)C1CC1c1ccc(Cl)c(Cl)c1 (stereo not drawn) | 2.53% | 2.1% | 0.2%
5 | CN(C)C(CNC(=O)c1cc(-c2ccncc2)c(-c2cc3ccccc3[nH]2)o1)c1ccccc1 (stereo not drawn) | 3.53% | 2.32% | 2.06%
6 | Oc1ccc(CCCNc2nc(NCc3cccc4ccccc34)nc(N3CCNCC3)n2)cc1 | -1.06% | 0.53% | 0.63%
7 | COc1ccc2c(N/N=C/c3cccc([N+](=O)[O-])c3)cc(C)nc2c1 | 1.12% | 4.05% | 0.63%
8 | O=C(/C=C/c1ccc(Cl)c(Cl)c1)NCCCCCN1CCC(NC(=O)Nc2ccc(C(F)(F)F)cc2)C1 (stereo not drawn) | -0.17% | -0.88% | -3.22%
9 | COc1cc(F)c2ncc(C#N)c(CCN3CCC(NCc4ccc5c(c4)OCCO5)CC3)c2c1 | 91.3% | 95.1% | 93.9%
10 | CC1(C)CCNc2cc(NC(=O)c3ccc(-c4ncccc4C(F)(F)F)cc3)ccc21 | 2.63% | 1.14% | 0.73%
11 | O=S(=O)(Nc1cccc(CCN2CCC(N3CCCCC3)CC2)c1)c1ccc2c(c1)OCCO2 | 1.3% | 4.23% | 8.66%
